“And” between values parts separate entries of the source, which are not always exact repeats. Identical values can stand only once. Results filed as inconclusive are left out. A structure can be active in one record and inactive in another. The source made the active and inactive calls.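 The calls were made as follows, unless noted: active = mean z-score across replicates of 1.96 or higher in either the MELAS or the Rieske mutant cell line; inactive = the rest.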

The values that follow come from PubChem BioAssay.

A short description of assay [1]: SU-DIPG-VI glioma cell viability, MIPE4.0 library, CellTiter-Glo luminescence, qHTS (AID 1347066; cut-off not given, nearly all actives have AC50 up to about 30 µM;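 also: cells exposed to compound for 48 hours before readout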). The conditions noted are these: CellTiter-Glo ATP luminescence. For orientation: Cellular ATP, detected with luciferase, serves as a proxy for viable cell number.
The nature of assay [2]: survival rescue of mitochondrial mutant cells in low glucose, primary screen, MELAS cybrids, Rieske KO mouse fibroblasts, CellTiter-Glo (AID 1508586).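 Also: z relative to plate mean and SD of compound and empty wells.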
Assay [3] has as its target NAD(+) hydrolase SARM1 (Homo sapiens) (UniProt Q6SZW1). Briefly: SARM1 TIR NADase inhibitors, cell lysate, NAD-Glo luminescence (AID 1508614;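 active = compound whose remaining NAD level is above about 45 nM, limit read from the data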;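 also: higher remaining NAD means stronger inhibition of SARM1 NADase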). Conditions: SAM-TIR HEK293T lysate NADase, at 1 µM, stronger effect = higher value.
A short description of assay [4]: sensitizers of A549 cells to miR-34 induction, primary screen, imaging, A549 dox-inducible miR-34, nuclei and caspase counts (AID 1347080;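 active = compounds whose cell count with miR-34 switched on is under 0.7 times the count with it off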). Conditions: A549 miR-34 inducible, Hoechst nuclei count, 48 h.
Assay [5] can be described thus: viability rescue of complex I mutant cybrids, primary screen, cell-based, galactose medium, ATP luminescence (AID 1645843;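 active = z-score of at least 1.8 in each of two replicates, scored against plate mean and spread of sample wells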;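 also: positive z means more ATP and so rescue of galactose-driven cybrid death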). Conditions: complex I mutant cybrid cells, 72 h, stronger effect = higher value.
Assay [6] can be described thus: phospholipid biosynthesis inhibitors in animal cells, primary screen, cell-based, LOPAC library, screen 4 (AID 1347384; call rule not given here). The conditions noted are these: phospholipid biosynthesis inhibition screen, at 10 µM.
For assay [7], the target named is Mitogen-activated protein kinase 7 (Homo sapiens) (UniProt Q13164). Nature of the assay: ERK5 transactivation activators in reporter cells, primary screen, cell-based, HTS (AID 1508626;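 active = luciferase signal above three times the same-plate solvent-only control wells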;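 also: luciferase driven by Gal4-ERK5 fusion binding five Gal4 sites before minimal TATA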). The conditions noted are these: HeLa Gal4-ERK5 transactivation, 18 h, at 5 µM, stronger effect = higher value.
The nature of assay [8]: LFS_MB_P medulloblastoma growth inhibition, cell-based, chromothripsis tumors, cisplatin or BGB combos (AID 1671449; in the data active = inhibition above about 80%;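 also: cells exposed for 96 hours; 0% = vehicle DMSO and 100% = killing by high DMSO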). Conditions: LFS_MB_P medulloblastoma cells.
A short description of assay [9]: HDN33 neuroblastoma growth inhibition, cell-based, chromothripsis tumors, cisplatin or BGB combos (AID 1671450; in the data active = inhibition above about 80%;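 also: cells exposed to compound for four days; 0% = vehicle DMSO and 100% = cell killing by high DMSO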). The conditions noted are these: HDN33 neuroblastoma cells, stronger effect = higher value.
Assay [10] can be described thus: ICB984 medulloblastoma cell growth inhibition, synergistic combos for chromothripsis tumors, cisplatin or BGB combos (AID 1671451; call rule not given here;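 also: cells exposed for 96 hours before readout; 0% = vehicle DMSO and 100% = killing by high DMSO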). Conditions: ICB984 medulloblastoma cells, drug combinations, stronger effect = higher value.
Assay [11] can be described thus: LFS_MB_1R medulloblastoma cell growth inhibition, synergistic combos for chromothripsis tumors, cisplatin or BGB combos (AID 1671452; in the data active = inhibition above about 80%;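 also: cells exposed for 96 hours before readout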). The conditions noted are these: LFS_MB_1R medulloblastoma cells, stronger effect = higher value.
Assay [12] is described as follows: HTB85 osteosarcoma cell growth inhibition, synergistic combos for chromothripsis tumors, BGB or cisplatin IC20 combos (AID 1671453; in the data active = inhibition above about 80%;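 also: cells exposed for 96 hours before readout; 0% = vehicle DMSO and 100% = high DMSO killing control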). The conditions noted are these: HTB85 osteosarcoma cells, drug combinations, stronger effect = higher value.
Assay [13] in a line: CRL2098 osteosarcoma cell growth inhibition, synergistic combos for chromothripsis tumors, BGB or cisplatin IC20 combos (AID 1671454; in the data active = inhibition above about 80%;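 also: cells exposed for 96 h before readout; 0% = vehicle DMSO and 100% = killing by high DMSO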). The conditions noted are these: CRL2098 osteosarcoma cells, drug combinations, stronger effect = higher value.
A short description of assay [14]: HD-MB03 medulloblastoma cell growth inhibition, synergistic combos for chromothripsis tumors, BGB or cisplatin IC20 combos (AID 1671455; in the data active = inhibition above about 83%;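 also: 0% = vehicle DMSO and 100% = high DMSO as cytotoxic control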). Conditions: HD-MB03 medulloblastoma cells, stronger effect = higher value.
[15] abbreviates: MELAS cybrid survival, CellTiter-Glo 48 h, stronger effect = higher value.
Where [16] appears, read: Rieske KO mouse fibroblast survival, CellTiter-Glo 72 h.
Setting [17] is: stronger effect = lower value, cell number ratio, induced over uninduced.
Where [18] appears, read: measured here: relative caspase fold change +Dox/-Dox.
Setting [19] is: measured here: total cells with miR-34 induction, stronger effect = lower value.
[20] abbreviates: measured here: total cells without miR-34 induction.
Setting [21] is: measured here: combination with BGB IC40, at 0.05 µM.

Sequence of NAD(+) hydrolase SARM1 (Homo sapiens) (Q6SZW1 whole entry, looked up): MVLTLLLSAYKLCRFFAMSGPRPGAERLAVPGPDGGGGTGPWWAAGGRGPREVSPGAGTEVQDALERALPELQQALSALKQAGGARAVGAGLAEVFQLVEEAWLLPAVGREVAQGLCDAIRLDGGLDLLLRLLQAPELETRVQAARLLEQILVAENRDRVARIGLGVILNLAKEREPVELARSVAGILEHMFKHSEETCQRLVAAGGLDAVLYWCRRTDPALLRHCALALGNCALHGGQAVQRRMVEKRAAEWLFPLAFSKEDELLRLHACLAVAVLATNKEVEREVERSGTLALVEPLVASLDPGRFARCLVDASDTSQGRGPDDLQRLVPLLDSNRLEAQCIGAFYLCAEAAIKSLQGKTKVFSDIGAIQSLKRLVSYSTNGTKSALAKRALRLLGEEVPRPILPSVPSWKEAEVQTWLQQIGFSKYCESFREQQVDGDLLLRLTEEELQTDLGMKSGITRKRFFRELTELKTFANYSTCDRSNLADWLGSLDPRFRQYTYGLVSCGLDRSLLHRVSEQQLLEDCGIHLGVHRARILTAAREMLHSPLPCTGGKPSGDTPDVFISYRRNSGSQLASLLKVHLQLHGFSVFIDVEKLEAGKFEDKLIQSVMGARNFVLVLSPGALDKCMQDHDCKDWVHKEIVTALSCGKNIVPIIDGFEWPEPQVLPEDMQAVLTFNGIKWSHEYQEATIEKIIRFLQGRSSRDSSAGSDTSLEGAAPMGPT
Sequence of Mitogen-activated protein kinase 7 (Homo sapiens) (Q13164 whole entry, looked up, the tested form may be a part): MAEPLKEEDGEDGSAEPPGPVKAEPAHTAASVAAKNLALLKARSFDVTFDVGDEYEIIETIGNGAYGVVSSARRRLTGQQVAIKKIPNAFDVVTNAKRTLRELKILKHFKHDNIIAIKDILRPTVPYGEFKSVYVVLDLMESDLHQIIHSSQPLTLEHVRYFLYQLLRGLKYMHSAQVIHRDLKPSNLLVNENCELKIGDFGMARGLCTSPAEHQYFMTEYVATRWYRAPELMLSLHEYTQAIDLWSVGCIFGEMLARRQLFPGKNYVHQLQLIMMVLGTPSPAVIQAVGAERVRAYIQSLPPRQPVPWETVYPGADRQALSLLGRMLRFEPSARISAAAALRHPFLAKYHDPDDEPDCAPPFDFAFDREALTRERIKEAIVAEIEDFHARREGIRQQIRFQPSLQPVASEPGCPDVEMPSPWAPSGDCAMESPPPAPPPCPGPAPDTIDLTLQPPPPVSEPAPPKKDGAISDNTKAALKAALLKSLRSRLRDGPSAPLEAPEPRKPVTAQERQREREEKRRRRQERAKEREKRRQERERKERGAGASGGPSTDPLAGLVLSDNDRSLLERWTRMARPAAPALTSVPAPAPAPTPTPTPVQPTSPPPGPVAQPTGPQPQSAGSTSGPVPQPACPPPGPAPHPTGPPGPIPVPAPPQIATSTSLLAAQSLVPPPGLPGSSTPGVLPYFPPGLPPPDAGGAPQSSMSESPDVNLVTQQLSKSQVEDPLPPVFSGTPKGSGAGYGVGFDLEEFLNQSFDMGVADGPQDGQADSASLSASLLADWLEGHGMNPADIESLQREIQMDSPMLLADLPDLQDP

With `CC(C)c1nc(CN(C)C(=O)N[C@H](C(=O)N[C@@H](Cc2ccccc2)C[C@H](O)[C@H](Cc2ccccc2)NC(=O)OCc2cncs2)C(C)C)cs1`, the call in [1] was inactive. For the same compound, the z-score in assay [2] (setting [15]) was -1.48 (inactive); in [2] (setting [16]) it was 0.534. The remaining NAD in assay [3] was 10 nM (inactive).
`O=c1[nH]cnc2c1ncn2[C@H]1CC[C@@H](CO)O1`: the compound was called inactive in [1]. The fold change in assay [4] (setting [17]) was 0.88 (inactive) and 0.877 (inactive); in assay [4] (setting [18]) it was 1.12 and 1.04. The cell count in assay [4] (setting [19]) was 8250 and 10000; in [4] (setting [20]) it was 9380 and 11400. In addition, the z-score was -0.8 (inactive) and -0.278 (inactive) in [2] (setting [15]); -0.19 and -0.4 in assay [2] (setting [16]); 0.385 (inactive) in [5].
As usually defined, the AC50 is the concentration at which the activity in the assay is half-maximal. In the case of `CC(C)(C)NC(=O)[C@@H]1CN(Cc2cccnc2)CCN1C[C@@H](O)C[C@@H](Cc1ccccc1)C(=O)N[C@H]1c2ccccc2C[C@H]1O`, the AC50 in assay [1] is 20.9 µM (active). Moreover, the z-score was -0.264 (inactive) in assay [2] (setting [15]) and 0.0624 in [2] (setting [16]).
As for `O=C(c1ccc(F)cc1)C1CCN(CCn2c(=O)[nH]c3ccccc3c2=O)CC1`, the outcome in [1] and in assay [6] was inactive. Further, the z-score in assay [2] (setting [15]) was -0.256 (inactive) and 0.859 (inactive) and 1.46 (inactive); in [2] (setting [16]) it was 0.928 and -0.102 and 0.875; in assay [5] it was 0.47 (inactive) and 0.155 (inactive) and 0.975 (inactive). In [3], the remaining NAD was 10 nM (inactive).
The term inhibition denotes the relative decrease from the control value, in per cent. Turning to `CCn1cc(C(=O)O)c(=O)c2cc(F)c(N3CCNCC3)nc21`, the result in [1] was inactive. Besides, the fold change was 0.955 (inactive) and 0.936 (inactive) and 0.839 (inactive) in assay [4] (setting [17]); 0.759 and 2.37 and 1.38 in assay [4] (setting [18]). In addition, the cell count in assay [4] (setting [19]) was 8750 and 11500 and 9060; in assay [4] (setting [20]), 9160 and 12300 and 10800. For the same compound, the z-score was -0.278 (inactive) and 0.526 (inactive) and -0.113 (inactive) in [2] (setting [15]); 0.647 and 0.794 and 0.23 in assay [2] (setting [16]); -0.075 (inactive) in [5]. Also, the remaining NAD in [3] was 10 nM (inactive). Besides, the luciferase signal in assay [7] is 40 AU (inactive). Further, the inhibition was 95.5% (active) and -29.1% (inactive) in assay [8] (at 0.5 µM, stronger effect = higher value); -19.8% and -22.4% in [8] (measured here: combination with BGB IC20, at 0.005 µM); -56.7% and 0.955% in assay [8] (measured here: combination with BGB IC40, at 0.005 µM); -47.1% and -2.69% in assay [8] (setting [21]); 108% and -48.6% in assay [8] (measured here: combination with cisplatin, at 0.5 µM, stronger effect = higher value); -38.7% and -12% in assay [8] (measured here: combination with cisplatin, at 5 µM, stronger effect = higher value). Moreover, the inhibition in [9] (BGB combo, at 5 µM) was -53.5% and -12.2%; in [9] (at 0.5 µM), -20.8% (inactive) and 3.72% (inactive); in assay [9] (cisplatin combo, at 5 µM), -17.5% and -19.5%; in assay [9] (measured here: with BGB IC20 combination, at 0.5 µM), -36.2% and -5.94%; in assay [9] (measured here: with cisplatin IC20 combination, at 0.5 µM), 4.58% and 5.43%; in assay [9] (single agent, at 5 µM) it was -41.7% and 2.78%. Further, the inhibition in assay [10] (BGB IC20 combo, at 0.005 µM) is -24.2% and -17.5%; in [10] (BGB IC40 combo, at 0.005 µM), -20.3% and -26.8%; in assay [10] (BGB IC40 combo, at 0.05 µM), -25.4% and -9.4%; in assay [10] (at 0.5 µM) it was -21.1% (inactive) and -10.7% (inactive); in [10] (cisplatin combo, at 0.05 µM), -31.9% and -9.4%; in [10] (cisplatin combo, at 0.5 µM), -30.1% and -9.09%. Besides, the inhibition in assay [10] (cisplatin combo, at 5 µM) is -14.7% and -13.9%; in assay [10] (measured here: 5 uM single agent, at 5 µM) it was -13.9% and -18.7%; in assay [11] (at 0.5 µM), -40% (inactive) and 2.92% (inactive); in assay [11] (setting [21]), -27.4% and 5.91%; in assay [11] (measured here: combination with cisplatin, at 0.5 µM), -80.9% and -14.1%; in assay [11] (measured here: combination with cisplatin, at 5 µM), -47.5% and -13.9%. The inhibition in [12] (at 0.5 µM) is -12.7% (inactive) and -3.77% (inactive); in assay [12] (measured here: with BGB IC20, at 0.5 µM) it was 1.15% and -26.8%; in assay [12] (measured here: with BGB IC20, at 5 µM), -15.3% and -6.32%; in [12] (measured here: with cisplatin IC20, at 0.5 µM), -12.7% and 12.5%; in assay [12] (measured here: with cisplatin IC20, at 5 µM), -14.2% and -4.27%; in [12] (single agent, at 5 µM) it was 1.99% and -0.637%. Further, the inhibition in assay [13] (at 0.5 µM) is -80.2% (inactive) and -23.4% (inactive); in assay [13] (measured here: combination with BGB at IC20, at 0.5 µM) it was -85.1% and -50.3%; in assay [13] (measured here: combination with cisplatin at IC20, at 0.5 µM) it was -99.8% and 10.9%; in assay [14] (at 0.5 µM), -13.7% (inactive) and -3.13% (inactive); in assay [14] (measured here: combo with BGB at IC20, at 0.5 µM) it was -9.56% and -6.49%; in assay [14] (measured here: combo with cisplatin at IC20, at 0.5 µM), -20.1% and 4.15%.
